PNC inhibitor = perinucleolar compartment assembly inhibition | activity change (PNC), negative = inhibition, % at 10 µM | PC3M PTB-GFP, PNC prevalence imaging, 16 h; active compounds read low | actives 3.1% (n = 140,000);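 active means readout at or below -70, meaning at least 70% loss of cells showing the perinucleolar compartment, a nuclear body marking cancer cells; inconclusive means readout between -30 and a set limit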
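Compounds are pinned in duplicate onto adhered PC3M cells stably expressing GFP-tagged PTB and incubated 16 h at 37 C. Cells are then fixed, nuclei stained with Hoechst, and PNC-positive cells counted.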
Tau fibril ThT = blocks human tau fibril formation measured by thioflavin T. recombinant tau K18 P301L, heparin-induced fibrillization, ThT fluorescence. Potency, µM (highest dose often 57.4 µM), hits mostly inhibitors. actives 2.1% (n = 270,000); further: nearly all actives have a fitted effect of over 55% in size
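Aggregation was driven by heparin (20 uM final) acting on recombinant tau […] bearing P301L in 100 mM sodium acetate pH 7; fibrils were detected with Thioflavin T.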
NPSR antag = blocks cAMP signaling of the human neuropeptide S receptor; CHO-NPSR cells, cAMP TR-FRET, antagonist mode; Potency, µM (highest dose often 38.3 µM), hits mostly inhibitors; Q6W5P4; actives 1% (n = 220,000); further: nearly all actives have a fitted effect of over 50% in size
Target sequence (Q6W5P4 whole entry, looked up): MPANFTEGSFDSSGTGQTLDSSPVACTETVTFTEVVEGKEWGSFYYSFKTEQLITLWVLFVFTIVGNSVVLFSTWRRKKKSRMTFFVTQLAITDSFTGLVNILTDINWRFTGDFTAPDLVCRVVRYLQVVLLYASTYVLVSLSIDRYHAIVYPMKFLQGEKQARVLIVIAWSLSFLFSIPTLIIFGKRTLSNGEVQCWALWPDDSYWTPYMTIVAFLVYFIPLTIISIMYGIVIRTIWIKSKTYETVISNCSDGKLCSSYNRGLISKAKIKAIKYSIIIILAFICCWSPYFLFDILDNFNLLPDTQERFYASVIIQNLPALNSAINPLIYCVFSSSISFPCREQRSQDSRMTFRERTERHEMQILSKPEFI
Tau fluor cs = counter-screen for tau fibril formation inhibitors; Potency, µM (series often up to 57.7 µM); tau K18 P301L Alexa594 fluorescence, heparin fibrillization; AID 1463; actives 0.93% (n = 280,000); further: nearly all actives have a fitted effect of over 55% in size
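Human tau K18 P301L (15 uM unlabeled, 0.24 uM Alexa 594-labeled) in 100 mM sodium acetate pH 7 with 20 uM heparin, 6 hr at 37 C. ThT 30 uM added, 1 hr ambient; Alexa 594 FP and total fluorescence read at 555/632 nm.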
Tau FP inhib = inhibitors of human tau fibril formation; Potency, µM (series often up to 57.7 µM), usual class: inhibitors; K18 P301L tau heparin fibrillization, Alexa594 FP, 6 h; AID 1468; actives 0.39% (n = 280,000); further: nearly all actives have a fitted effect of over 55% in size
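Compound effects on tau fibrillization are measured by Alexa 594 fluorescence polarization (ex 555, em 632 nm). K18 P301L tau is used at 15 uM with 0.24 uM labeled tracer, and 20 uM heparin induces aggregation over 6 hr at 37 C.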
KDM4E inh = inhibitors of human JMJD2E histone demethylase | B2RXH2 | JMJD2E catalytic domain, FDH-coupled NADH fluorescence (FDH is formaldehyde dehydrogenase) | Potency, µM (highest dose often 57.1 µM), hits mostly inhibitors | actives 1.6% (n = 230,000) | AID 2147; active means well fitted inhibition curve with a large enough effect, not every such curve was filed as active; inconclusive means small, poorly fitted or top-dose-only effect, or another doubt; inactive means no such curve, though single readings can be large or run the other way; further: nearly all actives have a fitted effect of over 50% in size
Target sequence (B2RXH2 1-337 limits assumed): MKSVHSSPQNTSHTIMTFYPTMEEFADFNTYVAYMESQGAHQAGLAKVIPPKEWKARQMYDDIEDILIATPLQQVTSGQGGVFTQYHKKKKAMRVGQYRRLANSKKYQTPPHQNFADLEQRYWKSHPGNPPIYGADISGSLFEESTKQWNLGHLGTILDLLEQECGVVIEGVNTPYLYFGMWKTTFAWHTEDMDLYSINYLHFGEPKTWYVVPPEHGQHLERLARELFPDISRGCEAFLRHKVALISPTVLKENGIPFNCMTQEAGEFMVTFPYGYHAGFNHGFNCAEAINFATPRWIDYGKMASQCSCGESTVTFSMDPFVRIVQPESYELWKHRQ
Each line names hits and unclear results; the compound was inactive in the other large screens; ! = not confirmed by another sample; [ ] = another dose, or the depositor's remark. In the library only some 5.1% were active in any assay of this set; here they are far more common. Unless noted, the call rests on the fitted dose curve; in most records, active means well fitted curve in the direction sought with a large enough effect; inconclusive means small, poorly fitted or top-dose-only effect, or another doubt; inactive means no such curve, though single readings can be large; an effect the other way counts as inactive or inconclusive.

Cc1nn(-c2ccccc2)c(N)c1-c1ccccc1	none (no result: PNC inhibitor)
O=C(O)c1ccc(-c2ccc(/C=C3\NC(=O)N(Cc4ccc(Cl)cc4)C3=O)o2)cc1Cl	Tau fibril ThT 28.2µM, Tau FP inhib inconclusive, KDM4E inh inconclusive (no result: PNC inhibitor)
CSc1ccc(CCNC(=O)C2CCN(c3ncnc4c3nc3n4CCCCC3)CC2)cc1	none (no result: PNC inhibitor, NPSR antag, KDM4E inh)
COc1cc(NC(=O)NCCn2nnc3cc(S(=O)(=O)N(C)C)ccc32)cc(OC)c1	none (no result: PNC inhibitor, NPSR antag, KDM4E inh)
Cc1nn(-c2ccccc2)c(N)c1N=Nc1ccccc1	Tau fibril ThT 8.9µM, Tau fluor cs inconclusive
COc1ccc(C2NC(=S)NC(C)=C2C(=O)c2ccccc2)cc1OC (centres undefined)	PNC inhibitor -86, Tau fibril ThT inconclusive
O=c1[nH]c(=O)c2nnc(N/N=C/c3ccccc3F)nc2[nH]1	none (no result: PNC inhibitor, Tau fibril ThT)
CCOC(=O)c1ccc2nc(NC(C)=O)sc2c1	none (no result: PNC inhibitor)
O=C(c1ccccc1)c1nnc(-c2ccncc2)o1	none
CCNC(=S)N1CCc2ccccc2C1	none (no result: PNC inhibitor)
CCCn1c2ccccc2c2cnn(CC(=O)Nc3cccc(C(=O)OCC)c3)c(=O)c21	Tau fluor cs inconclusive, Tau FP inhib inconclusive (no result: PNC inhibitor, NPSR antag, KDM4E inh)
CC(=O)C1=C(O)CC(c2ccccc2)CC1=NCCc1c(C)[nH]c2ccc(C)cc12 (centres undefined)	PNC inhibitor -119
COc1ccc(-c2cn3ccccc3n2)cc1[N+](=O)[O-]	Tau fibril ThT inconclusive
CCn1c(-c2ccccc2O)n[nH]c1=S	PNC inhibitor -115
O=c1c(N2CCN(c3ccccc3)CC2)csc2ccc(Cl)cc12	Tau fibril ThT 12.6µM, Tau fluor cs inconclusive (no result: PNC inhibitor, NPSR antag, KDM4E inh)
O=C(CSc1nc2nc3c(cc2c(=O)n1-c1ccccc1)CCCC3)Nc1cccc2ccccc12	none
Cc1ccc(S(=O)(=O)N/N=C/c2ccc(O)c(O)c2)cc1[N+](=O)[O-]	Tau fibril ThT inconclusive, KDM4E inh 28.2µM (no result: PNC inhibitor)
Cc1ccc(C)c(N2CCN(C(c3ccc(F)cc3)c3nnc(-c4ccccc4)o3)CC2)c1 (centres undefined)	none (no result: PNC inhibitor, NPSR antag, KDM4E inh)
Cn1cc2c(=O)n(/N=C/c3ccccc3)cnc2n1	PNC inhibitor -82
O=C(O)c1ccccc1-c1nc2cc(Cl)ccc2c(=O)n1O	none (no result: PNC inhibitor)
Cc1ccc(S(=O)(=O)N(C)C)cc1NC(=O)Nc1ccccc1F	none (no result: PNC inhibitor)
CCn1c(-c2cc(-c3ccccc3)sc2N)n[nH]c1=S	Tau fibril ThT inconclusive, Tau fluor cs 14µM[quencher] (no result: PNC inhibitor)
O=C(CCc1ccc(S(=O)(=O)N2CCOCC2)cc1)N/N=C/c1ccc(O)c(O)c1O	PNC inhibitor -111, Tau fibril ThT 25µM, Tau FP inhib inconclusive, KDM4E inh 10µM
CCc1ccc(C(=O)CC2(O)C(=O)N(CCc3ccccc3)c3ccc(Cl)cc32)cc1 (centres undefined)	none (no result: PNC inhibitor, NPSR antag, KDM4E inh)
O=C(COc1ccc(C(=O)c2ccccc2)cc1)NCc1ccc(F)cc1	PNC inhibitor -81, NPSR antag inconclusive, KDM4E inh inconclusive
CCC(C)NC(=O)c1n[nH]c(=O)c2ccccc12 (centres undefined)	PNC inhibitor -100
COc1cc(/C=C2\CC/C(=C\c3cc(OC)c(O)c(OC)c3)C2=O)cc(OC)c1O	Tau fibril ThT 6.3µM, Tau fluor cs 14µM[quencher], Tau FP inhib inconclusive, KDM4E inh inconclusive
CC(C)(C)Cc1nnc(NS(=O)(=O)c2ccc(F)cc2)s1	PNC inhibitor -82
CC(=O)c1cccc(-n2nnnc2SCC(=O)Nc2cccc(NC(=O)c3ccco3)c2)c1	Tau fibril ThT inconclusive, Tau fluor cs inconclusive
CCOC(=O)c1c(C)[nH]c(C2=NNC(=Nc3ccccc3)SC2)c1C	Tau fibril ThT 3.98µM, Tau fluor cs 7.94µM[quencher], Tau FP inhib inconclusive
Cn1c2ccccc2c2c(C(=O)N3CCN(c4cccc(Cl)c4)CC3)cn(C3CCCCC3)c(=O)c21	none (no result: PNC inhibitor, NPSR antag, KDM4E inh)
CCOC(=O)N1CCc2c(sc3c2c(=O)n(CCc2ccccc2)c(=O)n3Cc2ccc(C)cc2C)C1	none (no result: PNC inhibitor, NPSR antag, KDM4E inh)
COc1cccc(N2C(=O)C(CC(=O)Nc3ccccc3)N(CCc3sccc3C)C2=O)c1 (centres undefined)	Tau fluor cs inconclusive, Tau FP inhib inconclusive (no result: PNC inhibitor, NPSR antag, KDM4E inh)
CC(C)C1Cc2[nH]c(=O)c(C(=O)O)cc2CO1 (centres undefined)	PNC inhibitor -111, KDM4E inh inconclusive
COC(=O)CCCC1=CC2=C(c3ccccc3)C(=O)C(C)(OC(=O)C3CCCC3)C(=O)C2=CN1C1CCCC1 (centres undefined)	Tau fibril ThT inconclusive (no result: PNC inhibitor)
CCOC(=O)Nc1ccc2c(CN3C(=O)NC4(CCCC4)C3=O)cc(=O)oc2c1	PNC inhibitor -100, KDM4E inh inconclusive
Oc1ccc(N=Cc2ccc(O)c(O)c2)cc1	Tau fibril ThT 3.2µM, Tau fluor cs inconclusive, Tau FP inhib 8.9µM, KDM4E inh 0.63µM
CC(C)[C@H](NC(=O)OC(C)(C)C)c1nnc(S(=O)(=O)Cc2c(F)cccc2Cl)o1	NPSR antag 12.6µM, Tau FP inhib inconclusive
COc1cc(/C=N/Nc2nc(N3CCCC3)nc(N3CCCC3)n2)ccc1O	PNC inhibitor inconclusive
O=C(c1ccc(Cn2cc(Br)cn2)o1)n1cccn1	PNC inhibitor -83
Cc1ccc(OCC(=O)OCc2cc(=O)n3nc(C4CCCCC4)sc3n2)cc1C	Tau fibril ThT inconclusive (no result: PNC inhibitor, NPSR antag, KDM4E inh)
COc1cc2c(cc1OC)C1(C)N(CC2)C(C(C)=O)=NN1c1ccc(Cl)cc1 (centres undefined)	Tau fibril ThT 10µM, Tau fluor cs inconclusive, KDM4E inh inconclusive (no result: PNC inhibitor)
CCOc1ccccc1Nc1nc(-c2sc(NC(=O)c3ccc([N+](=O)[O-])cc3)nc2C)cs1	Tau fibril ThT 3.5µM, Tau fluor cs 7.9µM[quencher], Tau FP inhib inconclusive
COc1cc(-c2nc3ccc(C)cn3c2Nc2ccc(Cl)cc2)ccc1O	Tau fibril ThT inconclusive, Tau fluor cs 8.9µM[quencher], Tau FP inhib inconclusive (no result: PNC inhibitor, NPSR antag, KDM4E inh)
Cc1cc(/C=C\c2nc(O)c([N+](=O)[O-])c(=O)[nH]2)c(C)n1-c1ccccc1	Tau fibril ThT inconclusive (no result: PNC inhibitor)

Assay outcomes: PubChem BioAssay, National Center for Advancing Translational Sciences (NCATS)
